HT1080-NT tox: qHTS for induction of synthetic lethality in tumor cells producing 2HG: qHTS for the HT-1080-NT fibrosarcoma cell line. HT-1080-NT fibrosarcoma viability, CellTiter-Glo ATP luminescence, 48 h. Potency, µM (highest dose often 46.1 µM), inactives show at the top dose activity, negative = less viability, most hits filed as cytotoxic. actives 1.6% (n = 360,000). AID 686970, 2013;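 further: NT is the 2HG producing partner of a matched IDH1 knockdown line; 0% = DMSO-treated cells and -100% = media-only wells without cells; nearly all actives have a fitted effect of over 55% in size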
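Read-out is CellTiter-Glo luminescence after 10 minutes at room temperature, following 48 hours' compound treatment of HT-1080-NT cells (750 cells/well, RPMI, 5% FBS, 37 degrees C).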
KB-3-1 tox: qHTS assay for MDR1-selective chemotherapeutics: Primary screen using the parental adenocarcinoma cell KB-3-1; KB-3-1 viability, CellTiter-Glo ATP luminescence, 72 h; Potency, µM (top dose mostly 46.1 µM), most hits filed as cytotoxic; actives 1.4% (n = 400,000); AID 1347075, 2019; further: on the % scale 0 is the no-effect control and ±100 the full control effect; nearly all actives have a fitted effect of over 60% in size
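Here the drug-naive KB-3-1 line serves as comparator for MDR sub-line selectivity; cells received compound titrations, 72 h at 37 °C, then CellTiter-Glo readout.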
TGFb SMAD3 inh: qHTS for Inhibitors of TGF-b; HepG2 CAGA-GFP TGF-b/SMAD3 reporter, GFP fluorescence, 18 h; TGF-beta stimulated, 500 pg/mL final; actives 1.2% (n = 410,000); Potency, µM (top dose mostly 46.1 µM), for the others: at the top dose activity, negative = inhibition, usual class: inhibitors; further: on the % scale 0 is the no-effect control and ±100 the full control effect; nearly all actives have a fitted effect of over 65% in size
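Inhibition was scored as loss of TGF-beta-induced (500 pg/mL final, 18 hours, 37 degrees C) GFP in HEPG2 cells carrying a CAGA-GFP reporter, in DMEM with 1% FBS. Well GFP was summed per cell; Activity was normalised to unstimulated and stimulated DMSO wells, then concentration-response fitting.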
KB-V1 cytotox: qHTS assay for MDR1-selective chemotherapeutics: Primary screen using the drug-selected MDR subline cells KB-V1. AID 1347076, 2019. KB-V1 MDR cells viability, CellTiter-Glo, 72 h. Potency, µM (highest dose often 46.1 µM), actives largely listed as cytotoxic. actives 3.4% (n = 400,000); further: on the % scale 0 is the no-effect control and ±100 the full control effect; nearly all actives have a fitted effect of over 60% in size
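qHTS viability screen in drug-selected KB-V1 MDR cells: 72 h compound treatment at 37 degrees C, ATP luminescence end point.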
HT1080 IDH1KD tx: qHTS for induction of synthetic lethality in tumor cells producing 2HG: qHTS for the HT-1080-IDH1KD cell line. HT-1080 IDH1 knockdown viability, ATP luminescence, 48 h. actives 2% (n = 360,000). Potency, µM (series often up to 46.1 µM), for inactives: top-dose activity, negative = toxicity, actives largely listed as cytotoxic;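 further: 0% = DMSO wells and -100% = cell-free medium wells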
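HT-1080-IDH1KD cells (IDH1 knocked down), 750/well in RPMI with 5% FBS, treated with compound 48 h at 37 degrees C. Viability by CellTiter-Glo luminescence, normalised to DMSO and no-cell wells; concentration-response curves classed.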
HepG2 viability: qHTS for Inhibitors of TGF-b: Cytotox Counterscreen. Potency, µM (highest dose often 46.1 µM), inactives show at the highest dose activity change, negative = cytotoxicity, usual class: cytotoxic. AID 588856, 2011. HepG2 CAGA-GFP viability, ATP luminescence, 18 h. actives 0.76% (n = 410,000)
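CellTiter-Glo luminescence gave cytotoxicity after 18 hours at 37 degrees C. The cells were HepG2 CAGA-GFP in 1% FBS DMEM, stimulated with 500 pg/mL TGF-beta after compound addition. %Activity was normalised to no-cell wells (complete cell-killing) and DMSO (no toxicity), and curves were fitted and classified.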
The depositor's hits bear a star; i = inactive; ? = inconclusive; / = no result shown. Hits are enriched below; roughly 6.6% of the tested compounds scored in any of these assays. The call rests on the fitted dose curve; in most records, active means well fitted curve in the direction sought with a large enough effect; inconclusive means small, poorly fitted or top-dose-only effect, or another doubt; inactive means no such curve, though single readings can be large; an effect the other way counts as inactive or inconclusive. Potency means the concentration at half of the fitted maximal effect.

SMILES	HT1080-NT tox	KB-3-1 tox	TGFb SMAD3 inh	KB-V1 cytotox	HT1080 IDH1KD tx	HepG2 viability
COc1ccc(/C=N/NC(=O)c2cccc([N+](=O)[O-])c2)cc1O	-14.9%	i	-26.5%	i	-18.6%	-1.7%
COCCn1c(-c2ccc(OC)cc2)cnc1SCC(=O)Nc1cccc2ccccc12	-17.3%	i	0.0%	7.31µM*	?	-10.8%
CC(C)(C)c1ccc(NC(=O)N2CCCN(c3ccc([N+](=O)[O-])cn3)CC2)cc1	-29.3%	?	-6.1%	10.3µM*	?	8.8%
O=C(c1cc(Cl)c(=O)n(Cc2ccc(Cl)cc2)c1)N1CCOCC1	-1.9%	i	-12.0%	20.6µM*	-2.6%	12.3%
COC(=O)Nc1nc(-c2ccccc2)c(C(=O)c2ccc(Cl)cc2)s1	?	1.03µM*	?	0.581µM*	?	7.0%
CC(NC(=O)COc1ccccc1)C(=O)N1CCN(c2ccc(F)cc2)CC1 (centres undefined)	1.2%	i	-4.8%	18.4µM*	-0.4%	-5.5%
CCN(CC)S(=O)(=O)c1cccc(C(=O)NCC2CCCCC2)c1	-16.6%	?	3.6%	11.6µM*	-10.1%	-0.8%
Cc1ccc(-c2nnc3ccccc3c2C(=O)Nc2ccc(C)c(F)c2)cc1	/	i	-19.0%	i	/	-6.9%
COc1ccc(COC(=O)NC2CCN(S(=O)(=O)c3ccc(OC)cc3)CC2)cc1	7.5%	i	0.2%	7.31µM*	-1.2%	-14.6%
O=C(Nc1nc2ccc(C(=O)N3CCCCC3)cc2s1)C1CCCCC1	?	5.8µM*	3.5%	3.66µM*	?	-2.4%
CC1=NOC(=O)/C1=C\c1ccc(-c2cccc(Cl)c2)o1	?	i	?	?	18.4µM*	-110.4%
COC(=O)c1ccccc1NC(=O)c1nc(S(=O)(=O)Cc2ccccc2F)ncc1Cl	/	i	-1.8%	i	/	4.5%
Brc1ccc(-c2nn3c(-c4ccccn4)nnc3s2)o1	5.0%	?	-2.5%	18.4µM*	26.9%	10.4%
CC(=O)N1c2ccc(S(=O)(=O)N3c4ccccc4CC3C)cc2CC1C (centres undefined)	-9.8%	i	-21.6%	i	-6.2%	-21.8%
O=C(CSc1nnc(Cc2ccccc2)o1)N1CCc2ccccc21	-8.4%	?	?	i	-22.8%	5.9%
O=C(/C=C/Nc1cccc(C(F)(F)F)c1)c1ccco1	9.6%	i	-8.7%	i	5.6%	-8.8%
CN1CC(c2ccccc2)C2(SC(=S)N(Cc3ccco3)C2=O)C12C(=O)Nc1ccccc12 (centres undefined)	?	20.6µM*	?	?	?	-30.6%
COc1cccc(COc2ccccc2C2Nc3ccc(Br)cc3C(=O)N2NC(=O)c2ccncc2)c1 (centres undefined)	-11.5%	?	?	8.2µM*	-5.2%	-38.7%
COc1ccc(-c2nc3ccc(Br)cn3c2Cc2ccccc2)cc1OC	?	?	?	i	?	-2.9%
Cc1cn2c(=O)cc(COC(=O)c3cccc(NC(=O)C(C)Oc4ccccc4)c3)nc2s1 (centres undefined)	/	/	5.3%	/	/	-12.2%
O=C(NCc1cccnc1)c1ccc(COc2ccc(Cl)cc2Cl)o1	-4.1%	i	-0.9%	i	-14.2%	-3.2%
O=C(NCC(c1cccs1)S(=O)(=O)c1cccs1)c1c(F)cccc1F (centres undefined)	/	i	12.3%	i	/	0.4%
Cc1ccccc1NC(=O)c1nc(S(C)(=O)=O)ncc1Cl	14.6µM*	i	15.8µM*	i	14.6µM*	-119.0%
OCCNc1ncnc2c1nnn2Cc1ccccc1Cl	-5.1%	i	-9.5%	i	-6.0%	-16.7%
Cc1oc(-c2ccc(C(=O)Nc3cccc(C(F)(F)F)c3)cc2)nc1CSc1ccccc1	/	/	?	/	/	-28.1%
SMILES	HT1080-NT tox	KB-3-1 tox	TGFb SMAD3 inh	KB-V1 cytotox	HT1080 IDH1KD tx	HepG2 viability
Cc1cc(Cl)cc(C)c1OCCNCc1ccccc1	18.4µM*	i	-18.0%	i	?	-43.5%
Cc1ccc(S(=O)(=O)Nc2cc(Cl)c3oc4c(c3c2)CCCC4)cc1	/	?	?	i	/	-106.4%
O=C(CN1CCN(Cc2ccc(Cl)cc2)CC1)N/N=C/C=C/c1ccccc1[N+](=O)[O-]	-0.1%	20.6µM*	?	i	-3.2%	-4.9%
Cc1nn(-c2ccccc2)c(C)c1C(=O)OC(C)C(=O)NC1CCCCC1 (centres undefined)	20.6µM*	i	7.4%	i	-13.6%	-0.4%
CCCCCC(=O)NC(NC(=S)N1CCOCC1)C(Cl)(Cl)Cl (centres undefined)	-0.7%	i	?	i	-11.5%	-31.3%
OC(c1ccc(F)c(F)c1)c1nc(-c2ccc(F)c(Cl)c2)cs1 (centres undefined)	-25.1%	i	?	i	?	-44.7%
CCOc1ccc(OCCSc2nc(N)cc(=O)[nH]2)cc1	-9.7%	?	-4.8%	i	-12.7%	5.4%
CC(C)(C)n1ncc2c(=O)n(Cc3ccc(OC(F)(F)F)cc3)cnc21	/	/	-21.1%	/	/	-42.6%
Cc1ccc(CNc2nc3cc(-c4ccccc4C)sc3c(=O)n2C)c(C)c1	?	?	?	i	?	8.5%
O=C(O)c1ccc(N=N/C(=N\Nc2ccc(C(=O)O)cc2)c2ccccc2)cc1	-8.6%	i	1.5%	i	?	3.1%
Cc1cc(N2CCN(C)CC2)nc2ccc(NC(=S)NCc3cccs3)cc12	18.4µM*	i	9.3%	i	23.1µM*	-19.4%
O=C(N/N=C/c1cccc(F)c1)c1c(O)c2ccccc2[nH]c1=O	-8.5%	?	-7.0%	?	-9.3%	-6.9%
COC(C(=O)NNS(=O)(=O)c1ccccc1[N+](=O)[O-])c1ccccc1 (centres undefined)	0.0%	i	6.0%	i	4.0%	-10.8%
O=C(Nc1nccs1)c1ccc(COc2ccc(F)cc2)o1	0.8%	i	-2.3%	i	2.2%	-19.3%
COc1ccc(-c2cn3ccccc3n2)cc1OC	?	?	-20.4%	i	?	-55.6%
